In PubChem BioAssay AID1159580 (chemical genetic matrix, 2015):
Several values for one entry are separate records, joined by “and”; a condition that tells them apart may be missing. Equal entries are not always repeated. Among all 5,500 compounds or so, about 2,000 (36%) were called active. Inconclusive results (about 18%) are left out. Rule as the data show it: active = normalized growth mostly below about 0.91 (no sharp cut-off); inconclusive = no clear call, values can overlap the other calls; inactive = mostly above about 0.92. Some of the results follow.

Assay: chemical genetic growth profiling, strain panel (AID 1159580);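 also: tested at 20 µM; growth read once vehicle control cultures reached saturation at 30 °C; 1 = growth at the plate median or of vehicle wells; lower values mean less growth of the strain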
Conditions: growth OD
[1] = S. cerevisiae deletion strains, locus YBR021W, strain FUR4, stronger effect = lower value
[2] = S. cerevisiae deletion strains, locus YBR229C, strain ROT2, stronger effect = lower value
[3] = S. cerevisiae deletion strains, locus YCL029C, strain bik1, stronger effect = lower value
[4] = S. cerevisiae deletion strains, locus YDL035C, strain GPR1, stronger effect = lower value
[5] = S. cerevisiae deletion strains, locus YDL074C, strain BRE1, stronger effect = lower value
[6] = S. cerevisiae deletion strains, locus YDL101C, strain DUN1, stronger effect = lower value
[7] = S. cerevisiae deletion strains, locus YDL185W, strain tfp1, stronger effect = lower value
[8] = S. cerevisiae deletion strains, locus YDL192W, strain arf1, stronger effect = lower value
[9] = S. cerevisiae deletion strains, locus YDR101C, strain arx1, stronger effect = lower value
[10] = S. cerevisiae deletion strains, locus YDR162C, strain NBP2, stronger effect = lower value
[11] = S. cerevisiae deletion strains, locus YDR318W, strain mcm21, stronger effect = lower value
[12] = S. cerevisiae deletion strains, locus YDR388W, stronger effect = lower value
[13] = S. cerevisiae deletion strains, locus YDR502C, strain sam2, stronger effect = lower value
[14] = S. cerevisiae deletion strains, locus YER110C, stronger effect = lower value
[15] = S. cerevisiae deletion strains, locus YER155C, strain BEM2, stronger effect = lower value
[16] = S. cerevisiae deletion strains, locus YER167W, strain BCK2, stronger effect = lower value
[17] = S. cerevisiae deletion strains, locus YGL078C, strain dbp3, stronger effect = lower value
[18] = S. cerevisiae deletion strains, locus YGL086W, strain mad1, stronger effect = lower value
[19] = S. cerevisiae deletion strains, locus YGL248W, strain PDE1, stronger effect = lower value
[20] = S. cerevisiae deletion strains, locus YGR135W, strain pre9, stronger effect = lower value
[21] = S. cerevisiae deletion strains, locus YGR252W, strain gcn5, stronger effect = lower value
[22] = S. cerevisiae deletion strains, locus YHR030C, strain SLT2, stronger effect = lower value
[23] = S. cerevisiae deletion strains, locus YHR079C, strain IRE1 (second series), stronger effect = lower value
[24] = S. cerevisiae deletion strains, locus YHR079C, strain IRE1, stronger effect = lower value
[25] = S. cerevisiae deletion strains, locus YHR094C, strain hxt1, stronger effect = lower value
[26] = S. cerevisiae deletion strains, locus YHR129C, strain ARP1, stronger effect = lower value
[27] = S. cerevisiae deletion strains, locus YHR200W, strain rpn10, stronger effect = lower value
[28] = S. cerevisiae deletion strains, locus YIL066C, strain RNR3, stronger effect = lower value
[29] = S. cerevisiae deletion strains, locus YIL073C, strain SPO22, stronger effect = lower value
[30] = S. cerevisiae deletion strains, locus YIL125W, strain kgd1, stronger effect = lower value
[31] = S. cerevisiae deletion strains, locus YIR030C, strain dcg1, stronger effect = lower value
[32] = S. cerevisiae deletion strains, locus YJL095W, strain BCK1, stronger effect = lower value
[33] = S. cerevisiae deletion strains, locus YJL134W, strain LCB3, stronger effect = lower value
[34] = S. cerevisiae deletion strains, locus YJL168C, strain set2, stronger effect = lower value
[35] = S. cerevisiae deletion strains, locus YJL187C, strain SWE1 (second series), stronger effect = lower value
[36] = S. cerevisiae deletion strains, locus YJR066W, strain TOR1, stronger effect = lower value
[37] = S. cerevisiae deletion strains, locus YKL009W, strain mrt4, stronger effect = lower value
[38] = S. cerevisiae deletion strains, locus YKL068W, stronger effect = lower value
[39] = S. cerevisiae deletion strains, locus YKL085W, strain MDH1 (second series), stronger effect = lower value
[40] = S. cerevisiae deletion strains, locus YKL085W, strain MDH1, stronger effect = lower value
[41] = S. cerevisiae deletion strains, locus YKR001C, strain vps1, stronger effect = lower value
[42] = S. cerevisiae deletion strains, locus YLR039C, strain RIC1, stronger effect = lower value
[43] = S. cerevisiae deletion strains, locus YLR058C, strain SHM2, stronger effect = lower value
[44] = S. cerevisiae deletion strains, locus YLR102C, strain apc9, stronger effect = lower value
[45] = S. cerevisiae deletion strains, locus YLR113W, strain HOG1, stronger effect = lower value
[46] = S. cerevisiae deletion strains, locus YLR268W, strain sec22, stronger effect = lower value
[47] = S. cerevisiae deletion strains, locus YLR330W, strain CHS5, stronger effect = lower value
[48] = S. cerevisiae deletion strains, locus YLR371W, strain rom2, stronger effect = lower value
[49] = S. cerevisiae deletion strains, locus YLR418C, strain cdc73, stronger effect = lower value
[50] = S. cerevisiae deletion strains, locus YML016C, strain PPZ1, stronger effect = lower value
[51] = S. cerevisiae deletion strains, locus YML032C, strain rad52, stronger effect = lower value
[52] = S. cerevisiae deletion strains, locus YML124C, strain tub3, stronger effect = lower value
[53] = S. cerevisiae deletion strains, locus YMR078C, strain ctf18, stronger effect = lower value
[54] = S. cerevisiae deletion strains, locus YMR223W, strain ubp8, stronger effect = lower value
[55] = S. cerevisiae deletion strains, locus YMR307W, strain GAS1, stronger effect = lower value
[56] = S. cerevisiae deletion strains, locus YNL067W, strain RPL9B, stronger effect = lower value
[57] = S. cerevisiae deletion strains, locus YNL128W, strain TEP1, stronger effect = lower value
[58] = S. cerevisiae deletion strains, locus YNL183C, strain NPR1, stronger effect = lower value
[59] = S. cerevisiae deletion strains, locus YNL233W, strain BNI4, stronger effect = lower value
[60] = S. cerevisiae deletion strains, locus YNL250W, strain rad50, stronger effect = lower value
[61] = S. cerevisiae deletion strains, locus YNL271C, strain bni1, stronger effect = lower value
[62] = S. cerevisiae deletion strains, locus YNL298W, strain CLA4, stronger effect = lower value
[63] = S. cerevisiae deletion strains, locus YNL307C, strain MCK1, stronger effect = lower value
[64] = S. cerevisiae deletion strains, locus YNL322C, strain KRE1, stronger effect = lower value
[65] = S. cerevisiae deletion strains, locus YNR052C, strain pop2, stronger effect = lower value
[66] = S. cerevisiae deletion strains, locus YOL012C, strain htz1
[67] = S. cerevisiae deletion strains, locus YOL147C, strain pex11, stronger effect = lower value
[68] = S. cerevisiae deletion strains, locus YOR061W, strain CKA2, stronger effect = lower value
[69] = S. cerevisiae deletion strains, locus YOR069W, strain VPS5, stronger effect = lower value
[70] = S. cerevisiae deletion strains, locus YOR136W, strain idh2, stronger effect = lower value
[71] = S. cerevisiae deletion strains, locus YOR144C, strain elg1, stronger effect = lower value
[72] = S. cerevisiae deletion strains, locus YOR184W, strain ser1, stronger effect = lower value
[73] = S. cerevisiae deletion strains, locus YOR231W, strain MKK1, stronger effect = lower value
[74] = S. cerevisiae deletion strains, locus YOR316C, strain cot1, stronger effect = lower value
[75] = S. cerevisiae deletion strains, locus YPL256C, strain CLN2, stronger effect = lower value
[76] = S. cerevisiae deletion strains, locus YPR119W, strain clb2, stronger effect = lower value
[77] = S. cerevisiae deletion strains, locus YPR141C, strain kar3, stronger effect = lower value
[78] = S. cerevisiae deletion strains, locus YPR163C, strain tif3, stronger effect = lower value
[79] = S. cerevisiae deletion strains, locus YPR167C, strain met16, stronger effect = lower value
[80] = S. cerevisiae deletion strains, strain wtn01, stronger effect = lower value

Measured: normalized growth

CC(C)=CCCC1(C)C=Cc2c(O)c3c(c(CC=C(C)C)c2O1)OC12C(CC4CC1C(C)(C)OC2(C/C=C(/C)C(=O)O)C4O)C3=O (stereo not drawn)
inactive: S. cerevisiae deletion strains, locus YAL013W, strain DEP1, stronger effect = lower value 1.01 | [1] 1.07 | [2] 0.959 | [3] 0.994 | [4] 0.961 | [5] 1.01 | [6] 0.978 | [7] 0.997 | [8] 0.947 | [9] 0.96 | [10] 0.851 | [11] 0.988 | [12] 0.99 | [13] 1.02 | S. cerevisiae deletion strains, locus YEL061C, strain CIN8, stronger effect = lower value 0.989 | [14] 0.981 | [15] 1.04 | [16] 1.01 | [17] 1.01 | [18] 0.993 | [19] 0.994 | [20] 1.06 | S. cerevisiae deletion strains, locus YGR229C, strain SMI1, stronger effect = lower value 0.988 | [21] 1.17 | [22] 1.01 and 0.984 | [23] 0.981 | [24] 0.985 | [25] 1 | [26] 1.02 | [27] 1.01 | [28] 0.97 | [29] 1.07 | [30] 0.992 | [31] 0.997 | [32] 0.884 and 1.01 | [33] 0.993 | [34] 0.995 | [35] 0.972 | [36] 0.935 | [37] 1.02 | [38] 0.996 | [39] 1.02 | [40] 1.02 | S. cerevisiae deletion strains, locus YKL190W, strain CNB1, stronger effect = lower value 0.988 | [41] 0.961 | [42] 0.774 | [43] 0.98 | [44] 1.01 | [45] 0.92 | [46] 0.93 | [47] 1.01 | S. cerevisiae deletion strains, locus YLR342W, strain FKS1 (second series), stronger effect = lower value 0.96 | [48] 1.03 | [49] 0.936 | [50] 0.987 | [51] 0.978 | [52] 1.01 | [53] 0.997 | [54] 0.991 | [55] 0.95 | [56] 0.996 | [57] 0.967 | S. cerevisiae deletion strains, locus YNL153C, strain GIM3, stronger effect = lower value 1.04 | [58] 0.936 | [59] 1.06 | [60] 0.993 | [61] 0.99 | [62] 0.986 | [63] 0.942 | [64] 1 | [65] 1 | [66] 1.58 | [67] 1 | [68] 0.967 | [69] 0.988 | [70] 1.01 | [71] 1 | [72] 0.903 | [73] 0.963 | [74] 0.994 | [75] 0.957 | [76] 0.994 | [77] 0.991 | [78] 0.967 | [79] 1.02 | [80] 0.972 | S. cerevisiae strains, strain wild type, stronger effect = lower value 0.968

CC(C)=CCCC1(C)C=Cc2c(O)c3c(c(CC=C(C)C)c2O1)OC12C(=CC4CC1C(C)(C)OC2(C/C=C(/C)C(=O)O)C4O)C3=O (stereo not drawn)
inactive: [1] 1.02 | [2] 0.947 | [3] 0.946 | [4] 0.953 | [5] 1.03 | [6] 0.944 | S. cerevisiae deletion strains, locus YDL134C, strain PPH21, stronger effect = lower value 0.949 | [7] 0.955 | [8] 0.945 | [9] 0.929 | [10] 0.862 | [11] 0.931 | [12] 0.942 | [14] 0.952 | [15] 1.01 | [16] 0.995 | [17] 0.967 | [19] 0.946 | S. cerevisiae deletion strains, locus YGR078C, strain PAC10, stronger effect = lower value 1.01 | [20] 1 | [21] 1.06 | [22] 0.983 and 0.976 | [23] 0.944 | [24] 0.971 | [25] 0.958 | [26] 0.955 | [27] 0.938 | [28] 0.924 | [29] 1.06 | [30] 0.936 | [31] 0.966 | [32] 0.938 and 0.988 | [33] 0.976 | [34] 0.99 | [35] 0.929 | S. cerevisiae deletion strains, locus YJR043C, strain POL32, stronger effect = lower value 0.963 | [36] 0.949 | [37] 0.953 | [38] 0.98 | [39] 0.962 | [40] 0.962 | [42] 0.883 | [43] 0.931 | [44] 0.966 | [45] 0.911 | [47] 0.991 | [48] 0.964 | [50] 0.963 | [51] 0.945 | [52] 0.952 | [53] 0.967 | [54] 0.956 | S. cerevisiae deletion strains, locus YMR263W, strain SAP30, stronger effect = lower value 0.971 | [55] 1.03 | [56] 0.985 | [57] 0.921 | [58] 0.917 | [59] 1.02 | [60] 0.951 | [61] 0.947 | [62] 0.955 | [64] 0.986 | [65] 0.961 | [66] 0.366 | [67] 0.97 | [68] 0.924 | [69] 0.979 | [70] 0.962 | [71] 0.966 | [73] 0.942 | [74] 0.956 | S. cerevisiae deletion strains, locus YPL055C, strain LGE1, stronger effect = lower value 0.949 | S. cerevisiae deletion strains, locus YPL241C, strain CIN2, stronger effect = lower value 0.98 | [75] 0.955 | [76] 0.966 | [77] 0.954 | [79] 0.984 | [80] 0.911
active: [13] 0.917 | [18] 0.925 | [41] 0.849 | [46] 0.883 | [49] 0.787 | [63] 0.72 | [72] 0.803 | [78] 0.909
